Results from PubChem BioAssay (NCATS).
Records with an inconclusive call do not appear. Active and inactive are the calls of the source. The call rests on the fitted dose curve; in most records, active means well fitted inhibition curve with a large enough effect; inconclusive means small, poorly fitted or top-dose-only effect; inactive means no such curve, though single readings can be large or run the other way.

Target: Retinaldehyde dehydrogenase 3 (Homo sapiens) (UniProt P47895)
Assay: qHTS for Inhibitors of the Aldehyde Dehydrogenase Family (ALDH1A3) Primary screen (AID 2061315);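 further: plate controls were DMSO vehicle for no effect and reference inhibitor for full effect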
Settings: ALDH inhibition qHTS; series mostly up to 56 µM; activity change, negative = inhibition: at the top concentration

Row | Structure (SMILES) | activity change, negative = inhibition
1 | C[C@H]1C(=O)N2c3ccccc3[C@@]3(O)C[C@@H]4C(=O)N[C@](C)(c5nc6ccccc6c(=O)n54)N1[C@@H]23 | 5.45% [at 28 µM] (inactive)
2 | C=C(C)C1CCC(C)C12CC(O)C1(C)OC1C2OC(=O)C(N)CCC(=O)O (stereo not drawn) | 17.7% (inactive)
3 | CC(C)CC1(C(=O)OCc2ccc(O[C@@H]3O[C@H](CO)[C@@H](O)[C@H](O)[C@H]3O)cc2)CC(=O)OC(C(=O)O)CC(=O)OCC2OC(O1)C(OC(=O)/C=C/c1ccc(O)cc1)C(O)C2O (stereo partly drawn) | 1.11% [at 16.9 µM] (inactive)
4 | COc1cccc(NC[C@@H](O)Cn2c3ccc(Br)cc3c3cc(Br)ccc32)c1 | -12.3% (inactive)
5 | CC(CCC1(O)OC2CC3C4CCC5CC(O[C@@H]6O[C@H](CO)[C@@H](O)[C@H](O)[C@H]6O[C@@H]6OC[C@@H](O)[C@H](O)[C@H]6O)C(O)CC5(C)C4CCC3(C)C2C1C)CO[C@@H]1O[C@H](CO)[C@@H](O)[C@H](O)[C@H]1O (stereo partly drawn) | -0.802% [at 16.9 µM] (inactive)
6 | CC1CC(=O)C2=C(O1)OC1(C)CCC3C(C)(C)C=CC(=O)C3(C)C1C2 (stereo not drawn) | -27.9% (inactive)
7 | C=C1C(=O)O[C@@H]2[C@H]1CC(=O)[C@H](C)[C@@](O)(C(=O)/C=C/C)[C@H]2OC(=O)C(C)CC (stereo partly drawn) | 3.01% (inactive)
8 | Cc1cc(CNC(=O)c2cc(C(=O)NCc3ccc(F)c(C)c3)ncn2)ccc1F | 2.22% (inactive)
9 | COc1cc(O)cc2c1C(=O)OC(C)CCCCCCC2 (stereo not drawn) | 17.4% (inactive)
10 | N=c1nc2n(cc1F)C1OC(CO)C(O)C1O2 (stereo not drawn) | -9.98% (inactive)
11 | OC[C@H]1O[C@@H](OC[C@H]2O[C@@H](OCc3ccccc3)[C@H](O)[C@@H](O)[C@@H]2O)[C@H](O)[C@@H](O)[C@@H]1O | -8.47% [at 28 µM] (inactive)
12 | Cc1cn2cc(CC(=O)N3CCC4(CC3)CN(Cc3ccc(-n5nccn5)cc3Cl)C4)nc2s1 | 8.29% (inactive)
13 | CC(=O)O[C@@H]1C[C@@]2(C)C(CC[C@]3(C)C2CC=C2C4CC(C)(C)CC[C@]4(C(=O)O)CC[C@]23C)C(C)(C)[C@H]1O (stereo partly drawn) | 8.61% [at 28 µM] (inactive)
14 | CC(C)COc1ccc(CNC(=O)N(Cc2ccc(F)cc2)C2CCN(C)CC2)cc1 | -8.12% (inactive)
15 | CC(=O)OC[C@]12[C@@H](OC(=O)c3ccoc3)C[C@@H]3[C@@H](OC(C)=O)[C@]1(OC3(C)C)[C@@](C)(O)C[C@H](OC(=O)c1ccoc1)[C@@H]2OC(=O)c1ccoc1 | 8.92% [at 16.9 µM] (inactive)
16 | O=C(Nc1ccccc1C(=O)Nc1ccc(CCO)cc1)c1ccc([N+](=O)[O-])cc1 | -7.6% (inactive)
17 | CC1(C)C2CCC1(C)C(OC(=O)C(O)(CC(=O)O)CC(=O)O)C2 (stereo not drawn) | -12.6% (inactive)
18 | CNC(C)C(=O)NC(C(=O)N1CCCC1C(=O)Nc1cccc2ncccc12)C(C)C (stereo not drawn) | -11.4% (inactive)

Target: Aldehyde dehydrogenase 1A1 (Homo sapiens) (UniProt P00352)
Assay: qHTS for Inhibitors of the Aldehyde Dehydrogenase Family (ALDH1A1) Confirmatory screens (AID 2061316); further: nearly all actives have a fitted effect of over 65% in size; further: potency means the concentration at half of the fitted maximal effect; on activity change, negative = inhibition: on the % scale 0 is the no-effect control and ±100 the full control effect
Settings: ALDH inhibition qHTS; series mostly up to 47.3 µM; activity change, negative = inhibition: at the top concentration

Row | Structure (SMILES) | Potency | activity change, negative = inhibition
19 | Cc1ccc(CNc2ncnc3ccc(-c4ccc(CO)o4)cc23)o1 | 4000 nM (active) | –
20 | O=C1NC(=O)C(c2cnc3ccccn23)=C1c1cn2c3c(cccc13)CN(C(=O)N1CCOCC1)CC2 | 12700 nM (active) | –
21 | C=C1C(=O)O[C@@H]2[C@H]1CC(=O)[C@H](C)[C@@](O)(C(=O)/C=C/C)[C@H]2OC(=O)C(C)CC (stereo partly drawn) | – | -10.2% [at 25.5 µM] (inactive)
22 | CC1(C)C2CCC1(C)C(OC(=O)C(O)(CC(=O)O)CC(=O)O)C2 (stereo not drawn) | – | -18.8% [at 25.5 µM] (inactive)

System: not listed separately
Assay: BET inhibitor-based combinations targeting novel dependencies in MECOM-rearranged (r) AML: MV-4-11 cell line (AID 2202233); further: nearly all actives have a fitted effect of over 45% in size; further: potency means the concentration at half of the fitted maximal effect;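 on viability, % of control: plate controls were DMSO for no effect and blank wells for full effect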
Settings: MV-4-11 AML viability, CellTiter-Glo luminescence, 48 h; series mostly up to 46 µM; viability, % of control: at the top concentration
How it was run: (§1)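 Activity is given as area under the curve and as Z-AUC, mean-centred within each cell line. It comes from 11-point dose curves normalized to DMSO and empty wells. CellTiter-Glo luminescence was read after 48 hr drug exposure of 500 cells/well.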

Row | Structure (SMILES) | Potency | viability, % of control
23 | O=C1NC(=O)C(c2cnc3ccccn23)=C1c1cn2c3c(cccc13)CN(C(=O)N1CCOCC1)CC2 | 93.4 nM (active) | –
24 | N#Cc1c(O)c2c(-c3ccc(-c4ccccc4O)cc3)csc2[nH]c1=O | – | 115% (inactive)
25 | CNC(=O)c1ccc2c(C(=Nc3cccc(CN(C)C)c3)c3ccccc3)c(O)[nH]c2c1 | 1660 nM (active) | –

System: not listed separately
Assay: BET inhibitor-based combinations targeting novel dependencies in MECOM-rearranged (r) AML: HNT-34 cell line (AID 2202234); further: nearly all actives have a fitted effect of over 35% in size; further: potency means the concentration at half of the fitted maximal effect;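 on viability (% of control): plate controls were vehicle wells for no effect and cell-free wells for full effect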
Settings: HNT-34 AML viability, CellTiter-Glo luminescence, 48 h; series mostly up to 46 µM; viability (% of control): at the top concentration
How it was run: as §1

Row | Structure (SMILES) | Potency | viability (% of control)
26 | O=C1NC(=O)C(c2cnc3ccccn23)=C1c1cn2c3c(cccc13)CN(C(=O)N1CCOCC1)CC2 | 118 nM (active) | –
27 | N#Cc1c(O)c2c(-c3ccc(-c4ccccc4O)cc3)csc2[nH]c1=O | – | 105% (inactive)
28 | CNC(=O)c1ccc2c(C(=Nc3cccc(CN(C)C)c3)c3ccccc3)c(O)[nH]c2c1 | 20900 nM (active) | –
